Experimental data as given in PubChem BioAssay (NCATS).
Results filed as inconclusive are left out. Where a call stands in place of a potency, no number is given. Some structures have more than one record in an assay (separate samples or runs), and their calls can disagree. Calls of active or inactive are those of the source. Calls follow the shape of the dose curve; as a rule, active = well fitted curve in the direction sought with a large enough effect; inconclusive = small, poorly fitted or top-dose-only effect, or another doubt; inactive = no such curve, though single readings can be large; an effect the other way counts as inactive or inconclusive.

What follows are molecules tested against Guanine nucleotide-binding protein G(i) subunit alpha-1 (Homo sapiens) (UniProt P63096) (assay: qHTS Assay for Inhibitors of RGS12 GoLoco Motif Activity (Green Fluorophore) (AID 879;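 also: negative values mean loss of peptide binding seen as reduced polarization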)). Details: Galphai1/FITC-RGS12 GoLoco peptide, fluorescence polarization; series mostly up to 57.1 µM.
Method in brief: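 A drop in FITC polarization marked displacement of the FITC-tagged RGS12 GoLoco peptide (10 nM) from Gαi1 (50 nM). Compounds were incubated 10 min at room temperature in Tris pH 7.5 buffer containing 150 mM NaCl, 0.1 mM GDP and 0.05% NP40; unlabeled peptide titration served as control.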

Chain of Guanine nucleotide-binding protein G(i) subunit alpha-1 (Homo sapiens) (P63096 whole entry, looked up): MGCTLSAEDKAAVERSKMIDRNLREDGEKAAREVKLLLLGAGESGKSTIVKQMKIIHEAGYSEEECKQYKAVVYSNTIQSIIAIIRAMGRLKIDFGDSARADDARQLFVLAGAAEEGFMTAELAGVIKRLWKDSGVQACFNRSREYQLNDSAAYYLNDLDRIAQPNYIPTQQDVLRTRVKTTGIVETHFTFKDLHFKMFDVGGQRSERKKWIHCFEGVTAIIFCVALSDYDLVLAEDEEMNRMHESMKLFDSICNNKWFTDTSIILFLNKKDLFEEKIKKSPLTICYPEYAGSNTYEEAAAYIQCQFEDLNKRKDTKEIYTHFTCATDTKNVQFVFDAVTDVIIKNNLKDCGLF

Row | Compound | outcome
1 | C[C@]12CC[C@@H]3c4ccc(O)cc4CC[C@H]3[C@@H]1CCC2=O | inactive
2 | OCCN1CCN(CCCN2c3ccccc3Sc3ccc(Cl)cc32)CC1 | inactive
3 | C#CCN(C)Cc1ccccc1 | inactive
4 | CCCCCCCCCCCCCCCC(=O)NCCO | inactive
5 | COc1ccc(Cl)cc1C(=O)NCCc1ccc(S(=O)(=O)NC(=O)NC2CCCCC2)cc1 | inactive
6 | C=Cc1c(C)c2cc3[nH]c(cc4nc(cc5nc(cc1[nH]2)C(C)=C5CCC(=O)O)C(CCC(=O)O)=C4C)c(C)c3C=C | inactive
7 | N=c1c[n+](N2CCOCC2)[n-]o1 | inactive
8 | CCN(CC)CCNC(=O)c1cc(Cl)c(N)cc1OC | inactive
9 | OCc1cc(C(O)CNCCCCCCOCCCCc2ccccc2)ccc1O (configuration not stated) | inactive
10 | CC(=O)OCC(=O)[C@@]1(O)CC[C@H]2[C@@H]3CCC4=CC(=O)CC[C@]4(C)[C@H]3C(=O)C[C@@]21C | inactive
11 | CC(C)NC[C@H](O)c1ccc(O)c(O)c1 | inactive
12 | NC1CCN(c2cccc(Cl)n2)CC1 | inactive
13 | CN(C)CCCN1c2ccccc2Sc2ccc(Cl)cc21 | inactive
14 | CCCn1cnc2c1c(=O)n(CCCCC(C)=O)c(=O)n2C | inactive

What follows are molecules tested against Cytochrome P450 2C9 (Homo sapiens) (UniProt P11712) (assay: qHTS Assay for Inhibitors and Substrates of Cytochrome P450 2C9 (AID 883; also: nearly all actives have a fitted effect of over 60% in size; also: potency is read from the fitted curve at half-maximal effect)). Details: recombinant CYP2C9, luciferin-H luminescence, 60 min; series mostly up to 57.1 µM.
Method in brief: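 CYP2C9 deoxyluciferin hydroxylation, 37C, 60 min with NADPH regeneration; 10nM enzyme, 100uM Luciferin-H (KM). Glo detection reagent stopped reaction; luminescence normalized to sulphaphenazole (57uM) full inhibition.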

Chain of Cytochrome P450 2C9 (Homo sapiens) (P11712 whole entry, looked up): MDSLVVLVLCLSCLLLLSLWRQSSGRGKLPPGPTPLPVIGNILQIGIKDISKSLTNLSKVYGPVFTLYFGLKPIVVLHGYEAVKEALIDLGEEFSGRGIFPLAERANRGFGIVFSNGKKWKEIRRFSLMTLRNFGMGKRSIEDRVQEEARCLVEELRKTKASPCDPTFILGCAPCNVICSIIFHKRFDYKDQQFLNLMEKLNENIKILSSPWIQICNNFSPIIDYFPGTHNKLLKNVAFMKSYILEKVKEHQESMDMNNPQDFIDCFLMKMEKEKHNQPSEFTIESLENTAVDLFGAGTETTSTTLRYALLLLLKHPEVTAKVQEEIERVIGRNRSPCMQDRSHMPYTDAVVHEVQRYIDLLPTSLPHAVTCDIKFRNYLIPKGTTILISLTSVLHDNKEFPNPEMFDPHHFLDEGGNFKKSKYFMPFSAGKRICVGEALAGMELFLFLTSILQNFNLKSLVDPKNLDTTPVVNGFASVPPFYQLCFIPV

Row | Compound | activity change, negative = inhibition | Potency
15 | Cc1cccc(Nc2cc(Cl)nc(SCC(=O)O)n2)c1C | -10.9% [at 11.4 µM] (inactive) | –
16 | Cc1c(Cl)cccc1Nc1ccccc1C(=O)O | – | 3160 nM (active)
17 | O=c1cc(CO)occ1O | – | inactive
18 | Cc1cc2c(cc1S(N)(=O)=O)S(=O)(=O)CCC2 | – | inactive

These molecules were tested against Cytochrome P450 3A4 (Homo sapiens) (UniProt P08684) (assay: qHTS Assay for Activators of Cytochrome P450 3A4 (AID 885; also: nearly all actives have a fitted effect of over 65% in size)). Details: recombinant CYP3A4, Luciferin-PPXE luminescence, 60 min; series mostly up to 57.1 µM.
Method in brief: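 Activators are scored by enhanced luminescence from CYP3A4 conversion of luciferin-PPXE (25uM, equal to KM) to luciferin, after 60 min at RT with an NADPH-regenerating system.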

Chain of Cytochrome P450 3A4 (Homo sapiens) (P08684 whole entry, looked up): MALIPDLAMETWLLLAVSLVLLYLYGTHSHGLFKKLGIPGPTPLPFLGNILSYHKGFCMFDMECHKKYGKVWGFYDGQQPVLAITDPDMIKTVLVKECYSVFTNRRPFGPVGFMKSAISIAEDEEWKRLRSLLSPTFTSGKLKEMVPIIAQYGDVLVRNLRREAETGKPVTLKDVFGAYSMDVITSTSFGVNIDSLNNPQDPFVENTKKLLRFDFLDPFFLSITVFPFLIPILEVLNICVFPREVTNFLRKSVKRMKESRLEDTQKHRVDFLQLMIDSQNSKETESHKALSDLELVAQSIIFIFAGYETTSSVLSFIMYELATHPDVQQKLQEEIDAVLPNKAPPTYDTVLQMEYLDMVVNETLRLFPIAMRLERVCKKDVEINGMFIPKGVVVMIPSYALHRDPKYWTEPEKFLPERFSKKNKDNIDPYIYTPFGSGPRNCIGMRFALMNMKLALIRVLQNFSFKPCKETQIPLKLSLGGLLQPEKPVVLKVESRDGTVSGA

Row | Compound | outcome
19 | CC1=C(/C=C/C(C)=C/C=C/C(C)=C/C(=O)O)C(C)(C)CCC1 | inactive
20 | CCCCN(CCCC)CCCOC(=O)c1ccc(N)cc1 | inactive
21 | CC(CN(C)C)CN1c2ccccc2CCc2ccccc21 (configuration not stated) | inactive
22 | CCCCN1CCCC[C@H]1C(=O)Nc1c(C)cccc1C | inactive
23 | CCN(CC)C(C)CN1c2ccccc2Sc2ccccc21 (configuration not stated) | inactive
24 | CCN(CC)CCCC(C)Nc1c2ccc(Cl)cc2nc2ccc(OC)cc12 (configuration not stated) | inactive
25 | COc1ccc2c(c1)C(=O)N(CCc1ccc(S(=O)(=O)NC(=O)NC3CCCCC3)cc1)C(=O)C2(C)C | inactive
26 | NS(=O)(=O)c1cc2c(cc1Cl)NC(CSCc1ccccc1)=NS2(=O)=O | inactive

What follows are molecules tested against Cytochrome P450 2D6 (Homo sapiens) (UniProt P10635) (assay: qHTS Assay for Inhibitors and Substrates of Cytochrome P450 2D6 (AID 891; also: nearly all actives have a fitted effect of over 60% in size; also: potency is read from the fitted curve at half-maximal effect;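 as to activity change, negative = inhibition: luciferin methyl ether substrate demethylated by CYP2D6 with NADPH regeneration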)). Details: recombinant CYP2D6, luciferin-ME EGE luminescence; series mostly up to 57.1 µM.
Method in brief: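 Luminescent read-out of luciferin formed by 5 nM human CYP2D6 demethylating 30 uM Luciferin-ME EGE (Km level) over 60 min at room temperature after NADPH regeneration addition. Data normalized to full inhibition by 1.43 uM quinidine.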

Chain of Cytochrome P450 2D6 (Homo sapiens) (P10635 whole entry, looked up): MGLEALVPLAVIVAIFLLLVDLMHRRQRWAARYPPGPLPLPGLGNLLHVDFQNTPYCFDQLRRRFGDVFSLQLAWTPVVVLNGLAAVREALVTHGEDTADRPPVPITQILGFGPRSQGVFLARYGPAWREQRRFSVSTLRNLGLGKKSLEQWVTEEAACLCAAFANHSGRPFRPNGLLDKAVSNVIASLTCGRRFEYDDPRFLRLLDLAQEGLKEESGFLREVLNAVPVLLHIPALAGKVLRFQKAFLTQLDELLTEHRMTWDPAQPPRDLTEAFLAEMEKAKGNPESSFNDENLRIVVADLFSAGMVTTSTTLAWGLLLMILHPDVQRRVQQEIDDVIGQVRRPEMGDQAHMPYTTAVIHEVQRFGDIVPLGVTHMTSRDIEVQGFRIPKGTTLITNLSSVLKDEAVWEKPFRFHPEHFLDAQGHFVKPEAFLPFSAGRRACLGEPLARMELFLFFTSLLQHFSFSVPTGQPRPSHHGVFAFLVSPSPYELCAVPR

Row | Compound | Potency | activity change, negative = inhibition
27 | CCCCN(CCCC)CCCOC(=O)c1ccc(N)cc1 | 6.3 nM (active) | –
28 | Cc1cccc(Nc2cc(Cl)nc(SCC(=O)O)n2)c1C | 3160 nM (active) | 13.3% [at 11.4 µM] (inactive)
29 | c1ccc2c(CC3=NCCN3)cccc2c1 | 7940 nM (active) | –
30 | CCCCN1CCCC[C@H]1C(=O)Nc1c(C)cccc1C | 501 nM (active) | –
31 | c1ccc(CN(CC2=NCCN2)c2ccccc2)cc1 | 2510 nM (active) | –
